# Bioassay records from PubChem.
# Shown are actives, neighbours in structure and some others; about 1.2% of the full set was active somewhere.
# KCNH2 WT inh = inhibitors of human wildtype KCNH2 potassium channel; Q12809; U2OS, BacMam KCNH2, thallium flux FluxOr; hits give low values; activity change, % at 1.84 µM; 340,000 compounds, 0.37% hits;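 active means maximum activity change below -70%; inconclusive means maximum activity change between -70% and -50%; inactive means maximum activity change above -50%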
# Target sequence (Q12809 whole entry, looked up): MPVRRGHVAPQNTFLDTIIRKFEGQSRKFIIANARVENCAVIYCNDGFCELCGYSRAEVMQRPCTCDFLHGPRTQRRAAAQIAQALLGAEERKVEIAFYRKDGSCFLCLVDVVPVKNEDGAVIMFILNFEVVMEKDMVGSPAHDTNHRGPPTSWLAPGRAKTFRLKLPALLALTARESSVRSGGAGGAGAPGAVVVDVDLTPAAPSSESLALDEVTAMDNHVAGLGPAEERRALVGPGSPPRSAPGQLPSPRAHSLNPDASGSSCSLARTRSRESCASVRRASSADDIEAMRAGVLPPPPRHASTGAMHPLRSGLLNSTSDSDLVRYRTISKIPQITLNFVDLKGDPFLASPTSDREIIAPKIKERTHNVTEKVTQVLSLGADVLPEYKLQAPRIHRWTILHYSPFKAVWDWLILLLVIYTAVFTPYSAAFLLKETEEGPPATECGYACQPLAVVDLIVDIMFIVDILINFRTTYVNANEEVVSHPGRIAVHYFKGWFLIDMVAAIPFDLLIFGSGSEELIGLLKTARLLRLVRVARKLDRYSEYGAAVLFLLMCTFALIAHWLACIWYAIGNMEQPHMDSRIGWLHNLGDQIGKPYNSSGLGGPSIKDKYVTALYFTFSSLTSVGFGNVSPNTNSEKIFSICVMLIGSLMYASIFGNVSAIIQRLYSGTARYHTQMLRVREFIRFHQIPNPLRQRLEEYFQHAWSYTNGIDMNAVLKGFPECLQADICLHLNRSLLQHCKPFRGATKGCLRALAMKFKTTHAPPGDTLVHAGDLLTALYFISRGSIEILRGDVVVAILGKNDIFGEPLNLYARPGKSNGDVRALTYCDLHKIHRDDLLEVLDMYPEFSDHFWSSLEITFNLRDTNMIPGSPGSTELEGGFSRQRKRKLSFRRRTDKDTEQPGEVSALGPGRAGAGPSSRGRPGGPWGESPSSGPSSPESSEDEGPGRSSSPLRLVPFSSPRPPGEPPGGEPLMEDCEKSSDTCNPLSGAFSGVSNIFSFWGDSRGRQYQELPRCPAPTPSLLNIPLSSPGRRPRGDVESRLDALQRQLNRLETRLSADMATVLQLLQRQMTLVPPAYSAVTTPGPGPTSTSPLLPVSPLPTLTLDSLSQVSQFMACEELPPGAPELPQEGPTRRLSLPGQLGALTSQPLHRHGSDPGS
#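 U2OS cells were transduced with wild-type KCNH2 virus (2.03 x 10^8 / mL) for 4 h at room temperature, then cultured overnight at 37 C. Thallium flux was read with FluxOr dye. Rate constants were normalized to DMSO controls.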
# KinaseGlo FLuc = blocks Kinase-Glo luciferase, a counter-screen artifact; Potency, µM (doses to about 38.3 µM), usual class: inhibitors; 200,000 compounds, 0.28% hits; Q27757; AID 1379; Kinase-Glo luciferase, ATP luminescence, 8 min; active means well fitted inhibition curve with a large enough effect; inconclusive means small, poorly fitted or top-dose-only effect; further: nearly all actives have a fitted effect of over 60% in size
#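 Compound is pinned into ATP-containing buffer (10 uM ATP, imidazole pH 7.2, 7 mM MgCl2). Kinase-Glo luciferase reagent is then added. Light output is recorded following an 8-min room-temperature incubation.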
# KCNH2 3.1 inh = inhibitors of human KCNH2 3.1 potassium channel isoform | 340,000 compounds, 0.95% hits | AID 720553 | U2OS KCNH2 3.1, thallium flux FluxOr; hits give low values | activity change, % (tested at about 1.8 µM);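 active means maximum activity change below -70%; inconclusive means maximum activity change from -70% to -50%; inactive means maximum activity change above -50%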;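 further: thallium influx rate constant from kinetic fluorescence after stimulation buffer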
#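 Thallium flux read-out: FluxOr dye with Red40 quencher in HBSS/HEPES, 45 min at RT. Rate constants from kinetic reads were normalized to positive and negative DMSO controls. Cells: U2OS virally expressing the 3.1 isoform.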
# Numbers stand for hits; – = inactive; ? = inconclusive; · = not tested or not shown; [ ] = another dose, or the depositor's remark.
SMILES,KCNH2 WT inh,KinaseGlo FLuc,KCNH2 3.1 inh
CCN(CC)CCN1C(=O)/C(=C\c2ccc(Cl)c([N+](=O)[O-])c2)SC1=Nc1ccc(OC)cc1,–,·,-99.1
CC(=O)Nc1ccc(NC(=O)COC(=O)c2ccc(S(=O)(=O)N(C)c3ccccc3)cc2)cc1,–,·,–
Cc1ccc(-c2cccc(CN3CCN(C4CCN(C(C)C)CC4)C(CCO)C3)c2)o1 (configuration not stated),–,–,–
COc1cccc(-c2ccc(NC(=O)C3CCCN(CCCn4cccn4)C3)cc2)c1 (configuration not stated),–,·,-84
COC(=O)c1sc(S(=O)(=O)NC(Cc2ccccc2)C(=O)O)c(C(=O)OC)c1C (configuration not stated),–,·,–
c1ccc(C2=NNC(=NC3CC3)SC2)cc1,–,4.47µM,–
Cc1cc(C)cc(NC(=O)CSc2nc3nc(C)cc(C)c3c(=O)[nH]2)c1,–,·,–
C/C(=C\c1ccccc1)CN1CCN(Cc2ccc(C)o2)C(CCO)C1 (configuration not stated),–,–,–
COC(=O)C1=CO[C@@H](O[C@H]2OC(CO)C(O)C(O)C2O)C2C1CC(O)C2C (some centres not stated),·,–,·
CCN1CCN(CC(=O)Nc2ccc(N(C)C)cc2)CC1,–,·,–
O=C(O)CC/C(=N\NC(=O)c1ccncc1)c1ccccc1,-134,·,-161
Cc1ccccc1NS(=O)(=O)c1cc(C(=O)N2CCc3ccccc3C2)ccc1C,–,–,–
COc1cccc(-c2ccc(NC(=O)C3CCCN(Cc4ccccn4)C3)cc2)c1 (configuration not stated),–,·,–
CCCCn1nc(C(=O)N(C)Cc2nc3ccccc3c(=O)[nH]2)c2ccccc2c1=O,–,·,-75
COC(=O)C1=C(C)N(CC2CC2)C(=NCc2cc(OC)c(OC)c(OC)c2)N[C@H]1c1ccccc1,–,·,–
Cc1ccc2nc(-c3ccc(O)c(O)c3)cn2c1,–,·,?
COc1ccc(Nc2c(-c3ccc(C)cc3)nc3cnccn23)cc1,–,–,-85.9
O=C(Nc1ccccc1)c1ccc(CSc2ccccn2)cc1,–,11.2µM,–
COC(=O)[C@@]12CCCCN1[C@H](c1ccc(-c3cccc(Cl)c3)c(OC)c1)[C@@H]1C(=O)N(C)C(=O)[C@@H]12,–,·,–
CC(=O)N1Cc2ccccc2CC1C(=O)NCc1ccccc1F (configuration not stated),–,·,–
O=C(Cn1cnc2sc3c(c2c1=O)CCCC3)NCC(=O)Nc1c(F)cc(F)cc1Br,–,·,–
O=[N+]([O-])c1ccc(N2CCN(C(=S)c3cccc([N+](=O)[O-])c3)CC2)cc1,–,·,-101.5
COC(=O)[C@H](CC(C)C)NC(=O)NCc1ccc(Cl)cc1,–,·,–
Cc1ccc(S(=O)(=O)N(CC(O)CN2CCOCC2)c2cccc([N+](=O)[O-])c2)cc1 (configuration not stated),–,·,–
O=C(Nc1ccccc1N1CCN(C(=O)c2ccc(Cl)cc2)CC1)c1ccc(Br)cc1,–,–,-90.8
SMILES,KCNH2 WT inh,KinaseGlo FLuc,KCNH2 3.1 inh
CCC(C)[C@H]1CNCCN1CCc1cccc2ccccc12 (some centres not stated),–,·,–
CCOc1ccccc1NC(=O)CC1(CC(=O)N2CCOCC2)CCCC1,–,·,–
CCOc1cc(C(=O)Nc2cc(C)ccn2)cc(OCC)c1OCC,–,–,–
c1csc(COc2ccccc2CNC2CCCCC2)c1,–,·,–
COc1ccc(CNC(=O)Cn2ncn3cccc3c2=O)cc1,·,–,·
CCCC(C)C(=O)Nc1cccc(NC(C)=O)c1 (configuration not stated),–,–,-92.5
COC(=O)C1=C(C)N(Cc2ccccc2)C(=NCc2cc(OC)c(OC)c(OC)c2)N[C@H]1c1ccc(Br)cc1,–,·,-86
O=C(CCNS(=O)(=O)c1ccccc1)OCc1nnc(-c2ccccc2)o1,-131,·,-198
CN(CC(=O)Nc1ccc(Cl)c(Cl)c1)CC(=O)N1CCc2ccccc21,–,·,–
CCOc1ccc2nc(NC(=O)CN3CCC(n4nnc5cc(C(F)(F)F)ccc54)CC3)sc2c1,–,–,-79
COc1ccc([C@H]2C[C@@H](n3cc(COC(=O)c4ccccc4)nn3)[C@H](O)CN2C(=O)C2CCCCC2)cc1,–,·,–
COc1ccc(-c2cc(C(=O)N3CCN(c4ccccc4O)CC3)c3ccccc3n2)cc1OC,–,·,–
Cc1cc(NS(C)(=O)=O)c(=O)n(Cc2cccc(C(F)(F)F)c2)c1,–,·,–
CC(C)NC(=O)N1CCCC2(CCN(C(=O)c3cccc(F)c3)CC2)C1,·,–,·
CCOC(=O)c1oc2c(c1C)/C(=N/O)CCC2,–,11.2µM,–
Cc1cc(C)cc(OCC(=O)Nc2cnn(CCCC(=O)O)c2)c1,–,·,–
O=C(Nc1ccccc1)C1=C[C@@H](c2ccc(C(F)(F)F)cc2)C[C@@H](OCCCCO)O1,–,·,–
CC1(C)CC(NC(=O)c2cc(COc3cccc(C(F)(F)F)c3)on2)CCO1 (configuration not stated),–,·,–
COc1cccc(CN(C)C[C@@H]2OCc3cnnn3CCCC(=O)N([C@@H](C)CO)C[C@H]2C)c1,–,·,–
CN(C(=O)c1cccc(NC(=O)Cc2cccc(NC(=O)C3CCN(C(=O)c4ccccc4)CC3)c2)c1)C1CCCC1,–,·,–
Fc1cccc(NCc2cn3ccccc3n2)c1,–,?,–
Cc1ccc(NC(=O)CSc2nc3ccccc3c(=O)n2CCCN2CCCCC2)cc1Cl,–,–,-74.5
COc1ccc(NC(=O)Cc2nnc(SCC(=O)NC3CCCC3)n2C)cc1,–,·,–
COc1ccc(C(=O)NNC(=O)c2ccccn2)cc1,–,0.631µM,–
CN1CCN(C(=O)/C(=C/c2ccc(F)cc2)NC(=O)c2ccccc2)CC1,–,·,-91
SMILES,KCNH2 WT inh,KinaseGlo FLuc,KCNH2 3.1 inh
CCCCN(C(=O)c1ccc2c(c1)S(=O)(=O)N=C1CCCCCN12)c1c(N)n(CC(C)C)c(=O)[nH]c1=O,–,·,–
CCc1ccc(NC(=O)NCCN2CCN(c3ccc(OC)cc3)CC2)cc1,–,·,?
COc1ccc2c(c1)[C@H]1[C@H](CO2)[C@H](c2ccccc2)[C@]2(C)C(=O)N(CC3CCCO3)CC(=O)N12 (some centres not stated),–,·,–
O=C1CC[C@@]23/C=C/C(=O)NCCCCNCCCNC(=O)/C=C/c4ccc(c2c4)OC3C1 (some centres not stated),·,–,·
N=c1c2c(-c3ccccc3)c(-c3ccccc3)n(Cc3ccco3)c2ncn1CCCN1CCOCC1,–,–,-78
C=CCSc1nnc(CCc2ccccc2)n1N,–,·,–
OC1CCN(CC(O)C(F)(F)F)CC1 (configuration not stated),–,–,-102
CSc1nc(N)c(C(=O)N(c2ccccc2)c2ccccc2)s1,–,·,–
CC1Cc2nc(SCC(=O)N3CCCCC3)n(C)c(=O)c2S1 (configuration not stated),–,·,–
CCn1cc(CN2CCC(n3nccc3NC(=O)c3ccccc3OC)CC2)cn1,–,·,–
COCCN(Cc1cc2ccc(C)cc2[nH]c1=O)S(=O)(=O)c1ccccc1,-217.6,·,–
COc1cc(CNC2CCCCCC2)cc(OC)c1OC,–,–,–
N#Cc1c(-c2ccccc2)cc(-c2ccccc2)nc1SCCC(=O)O,–,·,–
Cc1ccc2nc(N(CCN(C)C)C(=O)/C=C/c3cccs3)sc2c1,–,–,-101
COc1ccc(-c2csc3nc(C)nc(N4CCN(C(C)=O)CC4)c23)cc1OC,–,–,–
CCOC(=O)c1cn(CC#N)c2cc(F)c(F)cc2c1=O,-70,–,–
FC(F)(F)c1ccc(NC(=S)NC2CCCCC2)cc1,–,–,–
COc1cc(OC)cc(C(=O)NNC(=O)c2ccccn2)c1,–,–,–
CCOC(=O)c1cc(C#N)c(N2CCN(c3ccccn3)CC2)nc1-c1ccccc1,–,–,-94
CC(O)[C@@H](O)[C@H]1CNc2nc(N)[nH]c(=O)c2N1 (some centres not stated),·,–,·
